This is a sample that favours compounds with a hit; in the whole collection about 1% have one here.
RXFP1 antag – blocks the human relaxin receptor RXFP1; Q9HBX9; 350,000 compounds, 0.59% hits; AID 1259400; activity change, negative = inhibition, % at 57.5 µM; HEK293-RXFP1, relaxin-stimulated cAMP HTRF, 30 min; hits give low values;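 active means activity change of -60% or lower, but not beyond a set lower limit; inconclusive means change between -60% and -40%, or beyond the set limit; inactive means change above -40%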; further: on the % scale 0 is the no-effect control and ±100 the full control effect
TSHR antagonist – blocks TSH signaling through the human TSH receptor; AID 504810; P16473; TSHR-expressing cells, TSH-stimulated cAMP HTRF, 2 h; hits give low values; activity change, negative = inhibition, % at 11.5 µM; 330,000 compounds, 0.2% hits;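 active means activity change below a set negative limit, meaning inhibition stronger than a set level, cut at about -70% in these data; inconclusive means activity change between two set negative limits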; further: on the % scale 0 is the no-effect control and ±100 the full control effect
Target sequence (P16473 whole entry, looked up): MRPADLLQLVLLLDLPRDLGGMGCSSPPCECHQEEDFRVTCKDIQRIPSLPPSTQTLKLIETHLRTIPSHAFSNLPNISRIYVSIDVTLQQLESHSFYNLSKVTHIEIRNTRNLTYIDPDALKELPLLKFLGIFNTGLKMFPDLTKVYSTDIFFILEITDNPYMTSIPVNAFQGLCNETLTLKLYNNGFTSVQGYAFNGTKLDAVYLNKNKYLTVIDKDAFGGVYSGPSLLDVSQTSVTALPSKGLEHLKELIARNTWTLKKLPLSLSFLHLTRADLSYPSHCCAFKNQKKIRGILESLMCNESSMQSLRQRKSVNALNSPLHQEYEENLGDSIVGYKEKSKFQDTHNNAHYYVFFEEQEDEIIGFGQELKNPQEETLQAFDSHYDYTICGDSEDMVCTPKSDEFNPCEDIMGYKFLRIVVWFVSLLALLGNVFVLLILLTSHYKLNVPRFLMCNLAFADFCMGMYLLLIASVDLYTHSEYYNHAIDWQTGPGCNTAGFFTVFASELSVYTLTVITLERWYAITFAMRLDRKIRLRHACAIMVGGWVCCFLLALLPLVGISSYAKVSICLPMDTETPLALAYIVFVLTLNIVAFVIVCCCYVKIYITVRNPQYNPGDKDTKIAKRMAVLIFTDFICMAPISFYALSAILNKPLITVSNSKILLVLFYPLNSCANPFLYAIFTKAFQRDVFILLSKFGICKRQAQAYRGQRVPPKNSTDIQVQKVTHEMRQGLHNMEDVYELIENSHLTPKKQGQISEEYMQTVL
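Antagonism was scored as loss of TSH-driven cAMP in TSHR cells, stimulated with 4nM TSH (EC80) for 2 hours at 37 deg C and detected by homogeneous HTRF competition immunoassay.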
RXFP1 ag – activates the human relaxin receptor RXFP1. Q9HBX9. HEK293T-RXFP1 cAMP TR-FRET, 30 min; response scale: percent of porcine relaxin response, buffer zero. Potency, µM (series often up to 57.5 µM), without a hit: top-dose activation, hits mostly activators. 370,000 compounds, 0.3% hits; active means well fitted activation curve with a large enough effect; inconclusive means small, poorly fitted or top-dose-only effect; further: potency means the concentration at half of the fitted maximal effect; on the % scale 0 is the no-effect control and ±100 the full control effect; nearly all actives have a fitted effect of over 60% in size
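HEK293T cells stably expressing RXFP1 were pretreated with the PDE4 inhibitor Ro 20174, exposed to compounds for 30 min at 37C, lysed, and cAMP was read by TR-FRET. Data normalized to buffer (basal) and 29 nM porcine relaxin (100%).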
gsp antag – gsp mutant antagonism; Potency, µM (titrated, usually from 76.9 µM), for inactives: at the highest dose activity change, negative = inhibition, actives largely listed as inhibitors; 340,000 compounds, 0.4% hits; AID 624288; gsp-mutant cells, cAMP HTRF, 30 min; calls by dose curve; cell line not stated here;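 further: intracellular cAMP measured with PDE inhibitor Ro 20-1724 present during compound exposure; potency means the concentration at half of the fitted maximal effect; on the % scale 0 is the no-effect control and ±100 the full control effect; nearly all actives have a fitted effect of over 65% in size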
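HTRF cAMP read-out (cAMP-d2 plus anti-cAMP antibody-K in lysis buffer, 30 min RT). Before lysis, cells are exposed to compounds with […] for 30 min at 37C in DPBS containing Ca/Mg, BSA and Tween 20.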
gsp agonist – agonists of gsp mutant (McCune-Albright syndrome). Potency, µM (series often up to 76.9 µM), inactives show at the top dose activation (cAMP increase), hits mostly activators. gsp mutant cells, cAMP HTRF, 30 min. 340,000 compounds, 0.13% hits; active means well fitted activation curve with a large enough effect; inconclusive means small, poorly fitted or top-dose-only effect, or another doubt; inactive means no such curve, though single readings can be large or run the other way; cell line not stated here;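 further: phosphodiesterase inhibitor Ro 20-1724 added with compounds to block cAMP breakdown; potency means the concentration at half of the fitted maximal effect; nearly all actives have a fitted effect of over 60% in size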
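Cells stably selected in G418 were plated at 2000/well, grown 16-24 hr, then given compounds in DMSO with the PDE inhibitor […] (300 uM solution added) for 30 min at 37C; cAMP was read by HTRF.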
Starred values were filed as active, the others as inactive; ? = inconclusive; nt = not tested or not shown; [ ] = another dose, or the depositor's remark.

SMILES | RXFP1 antag | TSHR antagonist | RXFP1 ag | gsp antag | gsp agonist
COc1ccc(C2(N3CCN(c4cccc(C)c4C)CC3)C(=O)c3ccccc3C2=O)cc1 | 3 | nt | 1% | nt | nt
Cc1ccc(S(=O)(=O)N2CCN(Cc3ccccc3Cl)CC2)cc1 | -23 | nt | 1% | nt | nt
c1ccc(C2CC(c3ccccc3)n3ncnc3N2)cc1 (stereo not drawn) | 2 | -12 | 1% | 2% | 23%
O=c1c2c(-c3ccc(Cl)cc3)ccnc2[nH]n1-c1ccccc1 | nt | nt | -1% | nt | nt
COc1ccc(-c2cc3ncc(C)n3c(Nc3ncccc3C(N)=O)n2)cc1OC | nt | -22 | nt | nt | nt
CC(=O)N(c1ccccc1C)C1CCCC1 | -15 | 0 | 3% | 14% | -3%[15.4 µM]
COc1ccc(N(C(=O)c2ccncc2)S(=O)(=O)c2ccc(Cl)cc2)cc1 | -23 | 17 | 3% | 50µM* | ?
CC(CCC(C)C(C)(C)C)[C@@H]1CC[C@H]2C3C[C@H](OS(O)(=S)=S)[C@H]4C[C@H](OS(O)(=S)=S)[C@@H](OS(O)(=S)=S)C[C@]4(C)[C@H]3CC[C@]12C (stereo partly drawn) (tested in a mixture with another compound) | nt | -83* | nt | ? | nt
Cc1cc(C)c(/C=C/c2onc(C)c2S(=O)(=O)N2CCC(C(=O)NCC(C)c3ccccc3)CC2)c(C)c1 (stereo not drawn) | -1 | nt | -1% | nt | nt
COc1ccc([N+](=O)[O-])cc1NC(=O)COC(=O)Cc1cc(OC)c(OC)c(OC)c1 | 2 | 8 | 1% | 50µM* | 7%
CCN(CC)CC(=O)Oc1ccc(NC(C)=O)cc1 | 10 | nt | nt | nt | nt
COc1cc(-c2nc3n(n2)C(c2ccc(F)cc2)C(C(N)=O)=C(C)N3)cc(OC)c1OC (stereo not drawn) | -6 | nt | 1% | nt | nt
O=C(Nc1ccc(O)cc1C(=O)O)c1ccc2c(c1)C(=O)N(Cc1ccco1)C2=O | 1 | -5 | 1% | 32µM* | -13%
CC1CCN(C(=O)CN(c2cccc(F)c2)S(C)(=O)=O)CC1 | 7 | 16 | -2% | 4% | -6%[15.4 µM]
Cc1ccccc1S(=O)(=O)Cc1ccc(C(=O)NC2CC2)o1 | 6 | -8 | 1% | 28µM* | -6%
O=C(Oc1ccc(N(C(=O)c2ccncc2)S(=O)(=O)c2ccc(F)cc2)cc1)c1ccncc1 | -90* | 0 | 2% | -5% | -21%
O=C(c1cccc(C(F)(F)F)c1)N1CCc2c([nH]c3ccccc23)C1C(F)(F)F (stereo not drawn) | -92* | -9 | 1% | 13% | ?
Cc1cccc(C(=O)Nc2c(-c3ccc(F)cc3)nc3ccccn23)c1 | nt | nt | 0% | nt | nt
CCOc1ccc(CNC(=O)CCCn2nc(CC)n3c(cc4occc43)c2=O)cc1 | 14 | -110* | 3% | -2% | -5%
Cc1cccc2nc(-c3cccnc3)c(Nc3ccc(C(C)C)cc3)n12 | -88* | nt | 0% | nt | nt
CC(=O)C1CCC2C3CC=C4CC(SC(=N)N)CCC4(C)C3CCC12C (stereo not drawn) | -105* | nt | nt | -8% | 1%
O=c1[nH]c2ccccc2n1CCCN1CCN(C(c2ccccc2)c2ccccc2)CC1 | -75* | 0 | 4% | nt | nt
CC(=O)c1cccc(NC(=O)[C@H](Cc2ccccc2)N2Cc3ccccc3C2=O)c1 | nt | nt | -2% | nt | nt
O=C(CCCl)NCc1ccccc1 | 21 | nt | nt | nt | nt
Cc1ccc2nc(N/C(=N/S(=O)(=O)c3ccc(F)cc3F)c3ccccc3)sc2c1 | -18 | -16 | -2% | -9% | 6%[15.4 µM]
SMILES | RXFP1 antag | TSHR antagonist | RXFP1 ag | gsp antag | gsp agonist
COc1ccc(CCNc2oc(COc3ccc(Br)cc3)nc2C#N)cc1OC | -62* | -30 | 2% | 40µM* | -25%
CCOC(=O)c1ccc(Nc2nnc(C(C)(C)C)c(=O)[nH]2)cc1 | -10 | -7 | 1% | 40µM* | 2%
CO/N=C(\C(=O)O)c1csc(NC(=O)CCl)n1 | 4 | nt | nt | nt | nt
COc1cc(/C=C2\SC(=S)N(Nc3ncc(C(F)(F)F)cc3Cl)C2=O)ccc1O | -74* | -18 | 0% | -12% | 0%[15.4 µM]
CN(NC(=O)c1ccco1)c1nc2ccccc2nc1C(F)(F)F | 9 | -76* | 1% | -1% | 5%
S=c1[nH]nc(-c2cccnc2)n1/N=C/c1ccc(Br)s1 | -4 | -3 | 1% | ? | -5%[15.4 µM]
CC(C)Cc1cc(C(=O)Nc2sc3c(c2C#N)CCC3)no1 | -66* | -19 | 2% | -17% | ?
O=C(Nc1cc(Cl)ccc1O)c1cc(-c2ccc3c(c2)OCO3)on1 | 1 | nt | 0% | nt | nt
O=C1NC(=S)SC1=Cc1ccc(Cl)cc1 | -19 | nt | nt | 28µM* | 22%
COc1cc(Br)cc(/C=N/NC(=O)Cc2ccccc2)c1O | -13 | nt | nt | 5% | -18%[15.4 µM]
Cc1cccc(N2CCN(c3ncnc4c3nc3n4CCCCC3)CC2C)c1 (stereo not drawn) | -70* | nt | 4% | nt | nt
NNc1nc2c(Cl)ccc(Cl)c2s1 | -23 | -6 | -3% | 28µM* | 33%[15.4 µM]
Cc1cccc(NC(=O)CSc2c3c(nc4ccccc24)CCC3)n1 | -2 | -6 | 2% | -3% | ?

Screening results (PubChem)
